Measurements reported in PubChem BioAssay (Tox21).
Results filed as inconclusive are left out. Where a call stands in place of a potency, no number is given. Activity calls are given as the source filed them. Unless noted, calls come from the whole dose curve; as a rule, active = well fitted curve in the direction sought with a large enough effect in the repeat runs; inconclusive = weak or mixed curves; inactive = no such curve, though single readings can be large; an effect the other way counts as inactive or inconclusive.

Columns and labels:
[1] = target: Acetylcholinesterase (Homo sapiens) (UniProt P22303); assay: Acetylcholinesterase (AChE) small molecule antagonists: enzyme-based qHTS assay with human liver microsomes (AID 1347399; calls by dose curve; note: nearly all actives have a fitted effect of over 60% in size); conditions: Potency: qHTS inhibition
Acetylcholinesterase (Homo sapiens), sequence (P22303 whole entry, looked up): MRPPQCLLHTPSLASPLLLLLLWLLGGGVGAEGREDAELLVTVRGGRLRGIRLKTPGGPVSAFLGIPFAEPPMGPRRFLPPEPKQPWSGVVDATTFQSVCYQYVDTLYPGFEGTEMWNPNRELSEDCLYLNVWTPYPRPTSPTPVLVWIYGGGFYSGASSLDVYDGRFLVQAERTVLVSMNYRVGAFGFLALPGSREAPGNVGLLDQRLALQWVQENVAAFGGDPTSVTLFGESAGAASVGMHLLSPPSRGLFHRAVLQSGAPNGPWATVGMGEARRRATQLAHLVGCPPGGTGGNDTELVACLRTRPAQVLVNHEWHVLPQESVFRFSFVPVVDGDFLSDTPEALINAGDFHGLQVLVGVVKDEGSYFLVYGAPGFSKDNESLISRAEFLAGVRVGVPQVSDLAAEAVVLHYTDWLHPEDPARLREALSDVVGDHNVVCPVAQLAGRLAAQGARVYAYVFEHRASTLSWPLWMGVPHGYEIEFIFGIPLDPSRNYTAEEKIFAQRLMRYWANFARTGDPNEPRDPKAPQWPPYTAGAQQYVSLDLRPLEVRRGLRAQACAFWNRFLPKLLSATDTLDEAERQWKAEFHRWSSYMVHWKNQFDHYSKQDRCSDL
In short: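 Recombinant human AChE (50 mU/mL in the enzyme mix) and human liver microsomes (0.25 mg/mL final) were preincubated with compound and NADPH (0.25 mg/mL final) for 30 min at 37 C. Acetylthiocholine/DTNB was then added; thiocholine was read colorimetrically after 10 min at room temperature.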

[2] = target: Cytochrome P450 1A2 (Homo sapiens) (UniProt P05177); assay: Cytochrome P450 Family 1 Subfamily A Member 2 (CYP1A2) small molecule antagonists: luciferase reporter qHTS assay (AID 1671199); note: nearly all actives have a fitted effect of over 50% in size; note: potency is the fitted concentration of half-maximal effect
Cytochrome P450 1A2 (Homo sapiens), sequence (P05177 whole entry, looked up): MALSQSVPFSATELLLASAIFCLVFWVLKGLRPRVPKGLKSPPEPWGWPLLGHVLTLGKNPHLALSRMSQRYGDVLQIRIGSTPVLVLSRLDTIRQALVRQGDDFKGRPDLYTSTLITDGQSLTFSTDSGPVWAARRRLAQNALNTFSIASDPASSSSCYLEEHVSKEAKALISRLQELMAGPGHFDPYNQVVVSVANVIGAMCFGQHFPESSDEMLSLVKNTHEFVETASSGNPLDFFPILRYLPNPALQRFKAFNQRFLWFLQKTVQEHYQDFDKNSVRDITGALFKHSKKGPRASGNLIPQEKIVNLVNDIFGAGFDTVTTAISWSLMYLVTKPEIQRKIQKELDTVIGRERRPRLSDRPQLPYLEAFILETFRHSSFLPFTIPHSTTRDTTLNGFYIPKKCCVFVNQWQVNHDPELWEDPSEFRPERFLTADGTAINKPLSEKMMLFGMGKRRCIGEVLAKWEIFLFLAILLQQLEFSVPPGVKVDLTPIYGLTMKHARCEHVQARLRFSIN
In short: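 P450-Glo CYP1A2 enzyme–proluciferin substrate mix with compound 10 min at room temperature, then NADPH regeneration 1 h at room temperature. Luciferin detection reagent added, luminescence read after 20 min; furafylline positive control.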

[3] = target: Cytochrome P450 3A4 (Homo sapiens) (UniProt P08684); assay: Cytochrome P450 Family 3 Subfamily A Member 4 (CYP3A4) small molecule antagonists: luciferase reporter qHTS assay (AID 1671201); note: nearly all actives have a fitted effect of over 50% in size; note: potency is the fitted concentration of half-maximal effect
Cytochrome P450 3A4 (Homo sapiens), sequence (P08684 whole entry, looked up): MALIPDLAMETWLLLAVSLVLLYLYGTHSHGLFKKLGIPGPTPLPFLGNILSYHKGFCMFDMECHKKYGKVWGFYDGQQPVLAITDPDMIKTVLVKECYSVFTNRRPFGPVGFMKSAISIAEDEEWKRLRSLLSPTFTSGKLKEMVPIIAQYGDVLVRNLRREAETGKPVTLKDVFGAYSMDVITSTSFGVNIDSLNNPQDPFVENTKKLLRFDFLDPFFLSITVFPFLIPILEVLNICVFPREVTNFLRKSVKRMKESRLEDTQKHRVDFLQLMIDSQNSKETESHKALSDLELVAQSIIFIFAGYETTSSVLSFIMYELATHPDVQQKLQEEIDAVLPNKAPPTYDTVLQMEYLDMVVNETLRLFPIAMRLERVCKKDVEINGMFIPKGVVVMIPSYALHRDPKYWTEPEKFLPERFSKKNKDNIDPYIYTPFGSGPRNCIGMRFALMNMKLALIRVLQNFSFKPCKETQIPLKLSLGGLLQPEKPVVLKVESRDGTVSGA
In short: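 Inhibition of CYP3A4 is measured as loss of light: the enzyme converts a proluciferin substrate to luciferin, detected luminescently. Reaction ran 1 h at room temperature with NADPH regeneration after a 10 min compound preincubation.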

[4] = target: Cytochrome P450 2C19 (Homo sapiens) (UniProt P33261); assay: Cytochrome P450 Family 2 Subfamily C Member 19 (CYP2C19) small molecule antagonists: luciferase reporter qHTS assay (AID 1671197); note: nearly all actives have a fitted effect of over 65% in size; note: potency is the fitted concentration of half-maximal effect
Cytochrome P450 2C19 (Homo sapiens), sequence (P33261 whole entry, looked up): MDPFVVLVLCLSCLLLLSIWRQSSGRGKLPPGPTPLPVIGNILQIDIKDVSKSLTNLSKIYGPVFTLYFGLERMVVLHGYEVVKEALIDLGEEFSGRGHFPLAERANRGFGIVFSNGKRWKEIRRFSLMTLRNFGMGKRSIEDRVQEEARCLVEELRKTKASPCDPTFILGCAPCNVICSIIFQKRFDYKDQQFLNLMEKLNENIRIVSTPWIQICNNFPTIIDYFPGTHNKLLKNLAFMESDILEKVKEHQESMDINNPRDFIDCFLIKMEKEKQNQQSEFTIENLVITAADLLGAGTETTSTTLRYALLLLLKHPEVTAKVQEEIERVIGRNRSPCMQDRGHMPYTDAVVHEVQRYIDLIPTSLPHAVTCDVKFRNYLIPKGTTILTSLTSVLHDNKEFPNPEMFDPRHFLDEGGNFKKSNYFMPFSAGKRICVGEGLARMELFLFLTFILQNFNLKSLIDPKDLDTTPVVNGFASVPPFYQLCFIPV
In short: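 Quantitative high-throughput screen of the Tox21 library using CYP2C19 with proluciferin substrate. Reaction: NADPH regeneration, 37C, 1 h, after 10 min compound preincubation at room temperature. Readout: luminescence.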

[5] = target: Cytochrome P450 2C9 (Homo sapiens) (UniProt P11712); assay: Cytochrome P450 Family 2 Subfamily C Member 9 (CYP2C9) small molecule antagonists: luciferase reporter qHTS assay (AID 1671198); note: nearly all actives have a fitted effect of over 50% in size; note: potency is the fitted concentration of half-maximal effect
Cytochrome P450 2C9 (Homo sapiens), sequence (P11712 whole entry, looked up): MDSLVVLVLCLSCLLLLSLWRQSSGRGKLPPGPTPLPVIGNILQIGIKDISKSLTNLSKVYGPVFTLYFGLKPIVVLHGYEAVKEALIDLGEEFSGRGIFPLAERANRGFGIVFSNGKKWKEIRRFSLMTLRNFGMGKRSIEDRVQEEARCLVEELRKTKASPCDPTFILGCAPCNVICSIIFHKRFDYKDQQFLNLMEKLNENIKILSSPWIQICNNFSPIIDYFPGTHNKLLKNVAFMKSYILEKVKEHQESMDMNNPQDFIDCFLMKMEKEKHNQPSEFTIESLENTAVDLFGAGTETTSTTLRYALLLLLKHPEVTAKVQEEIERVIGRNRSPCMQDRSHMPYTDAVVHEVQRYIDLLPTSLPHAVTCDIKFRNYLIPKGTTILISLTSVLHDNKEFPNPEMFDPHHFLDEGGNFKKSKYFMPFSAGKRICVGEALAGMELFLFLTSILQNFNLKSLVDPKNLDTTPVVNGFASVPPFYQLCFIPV
In short: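 P450-Glo proluciferin substrate with CYP2C9 enzyme; 10 min RT preincubation, then NADPH regeneration 1 h at 37C; luciferin detection reagent 20 min RT, luminescence in relative luminescence units.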

[6] = target: Cytochrome P450 2D6 (Homo sapiens) (UniProt P10635); assay: Cytochrome P450 Family 2 Subfamily D Member 6 (CYP2D6) small molecule antagonists: luciferase reporter qHTS assay (AID 1671196); note: nearly all actives have a fitted effect of over 50% in size; note: potency is the fitted concentration of half-maximal effect
Cytochrome P450 2D6 (Homo sapiens), sequence (P10635 whole entry, looked up): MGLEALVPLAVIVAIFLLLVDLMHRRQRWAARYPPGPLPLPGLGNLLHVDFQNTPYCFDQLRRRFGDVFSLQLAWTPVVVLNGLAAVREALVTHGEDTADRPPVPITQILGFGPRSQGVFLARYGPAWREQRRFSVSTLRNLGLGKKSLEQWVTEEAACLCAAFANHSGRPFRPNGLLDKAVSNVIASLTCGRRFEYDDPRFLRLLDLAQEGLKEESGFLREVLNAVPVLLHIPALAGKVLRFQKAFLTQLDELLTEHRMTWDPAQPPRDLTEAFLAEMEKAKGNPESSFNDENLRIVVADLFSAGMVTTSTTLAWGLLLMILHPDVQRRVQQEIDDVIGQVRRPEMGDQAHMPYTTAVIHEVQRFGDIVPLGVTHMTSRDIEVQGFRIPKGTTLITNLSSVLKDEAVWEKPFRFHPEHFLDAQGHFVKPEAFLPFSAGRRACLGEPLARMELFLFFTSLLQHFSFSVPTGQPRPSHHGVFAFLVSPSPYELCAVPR
In short: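 Cell-free P450-Glo system: CYP2D6 with proluciferin substrate was pre-incubated with compound for 10 min, then reacted with NADPH regeneration for 1 h at room temperature. Luciferin product was detected after 20 min, and data were reported as relative luminescence units.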

[7] = target: Voltage-gated inwardly rectifying potassium channel KCNH2 (Homo sapiens) (UniProt Q12809); assay: Human Ether-a-go-go-Related Gene (hERG) channel small molecule antagonists: fluorescence cell-based qHTS assay (AID 1671200); note: nearly all actives have a fitted effect of over 50% in size; note: potency is the fitted concentration of half-maximal effect
Voltage-gated inwardly rectifying potassium channel KCNH2 (Homo sapiens), sequence (Q12809 whole entry, looked up): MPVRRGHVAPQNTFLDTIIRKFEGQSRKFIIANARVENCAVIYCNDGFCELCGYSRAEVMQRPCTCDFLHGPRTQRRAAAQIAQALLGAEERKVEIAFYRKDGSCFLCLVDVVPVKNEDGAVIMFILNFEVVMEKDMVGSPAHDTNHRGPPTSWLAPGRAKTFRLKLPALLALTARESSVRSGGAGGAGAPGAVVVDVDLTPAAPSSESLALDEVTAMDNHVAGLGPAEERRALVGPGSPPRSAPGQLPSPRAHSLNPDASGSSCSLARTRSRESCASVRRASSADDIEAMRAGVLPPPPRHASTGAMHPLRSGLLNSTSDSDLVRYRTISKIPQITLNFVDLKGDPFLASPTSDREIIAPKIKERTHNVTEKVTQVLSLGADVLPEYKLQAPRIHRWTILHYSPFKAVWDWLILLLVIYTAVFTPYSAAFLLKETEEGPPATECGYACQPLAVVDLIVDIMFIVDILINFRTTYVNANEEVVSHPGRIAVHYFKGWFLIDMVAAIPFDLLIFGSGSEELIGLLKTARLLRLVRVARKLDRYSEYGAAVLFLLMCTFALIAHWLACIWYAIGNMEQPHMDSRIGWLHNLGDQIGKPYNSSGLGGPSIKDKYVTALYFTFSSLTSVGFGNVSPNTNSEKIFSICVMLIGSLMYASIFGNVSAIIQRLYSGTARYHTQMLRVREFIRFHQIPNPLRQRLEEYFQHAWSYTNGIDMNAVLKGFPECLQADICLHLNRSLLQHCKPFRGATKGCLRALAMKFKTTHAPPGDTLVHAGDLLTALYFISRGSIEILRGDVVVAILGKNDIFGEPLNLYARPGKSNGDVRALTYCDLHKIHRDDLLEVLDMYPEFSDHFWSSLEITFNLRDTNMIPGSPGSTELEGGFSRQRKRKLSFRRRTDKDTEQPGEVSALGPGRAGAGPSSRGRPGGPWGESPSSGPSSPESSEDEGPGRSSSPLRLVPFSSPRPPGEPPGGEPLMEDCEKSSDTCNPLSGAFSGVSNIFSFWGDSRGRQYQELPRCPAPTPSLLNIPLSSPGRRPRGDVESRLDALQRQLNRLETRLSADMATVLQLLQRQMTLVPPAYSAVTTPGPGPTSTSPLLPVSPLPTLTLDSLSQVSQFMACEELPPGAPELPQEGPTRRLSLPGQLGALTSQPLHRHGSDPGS
In short: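 Quantitative HTS in hERG-U2OS cells: thallium entry through the channel reports activity, read as continuous 480/540 nm fluorescence over 2 min after stimulus addition.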

SMILES	Potency [1]	Potency [2]	Potency [3]	Potency [4]	Potency [5]	Potency [6]	Potency [7]
O=c1[nH]c2ccccc2n1C1CCN(CCCC(c2ccc(F)cc2)c2ccc(F)cc2)CC1	inactive	inactive	inactive	–	–	–	–
ClCc1ccccc1CCl	inactive	–	inactive	inactive	inactive	–	–
N#CCCC(Br)(C#N)CBr (centres undefined)	–	15.9 µM (active)	inactive	11.2 µM (active)	8.94 µM (active)	inactive	–
C[C@@H]1CC[C@@]2(OC1)O[C@H]1[C@@H](O)[C@H]3[C@@H]4CC[C@H]5C[C@@H](O[C@@H]6O[C@H](CO)[C@H](O[C@@H]7O[C@H](CO)[C@@H](O)[C@H](O[C@@H]8OC[C@@H](O)[C@H](O)[C@H]8O)[C@H]7O[C@@H]7O[C@H](CO)[C@@H](O)[C@H](O[C@@H]8O[C@H](CO)[C@@H](O)[C@H](O)[C@H]8O)[C@H]7O)[C@H](O)[C@H]6O)[C@H](O)C[C@]5(C)[C@H]4CC[C@]3(C)[C@H]1[C@@H]2C	–	inactive	–	inactive	inactive	inactive	11.6 µM (active)
CSCCCN=C=S	inactive	inactive	inactive	71 µM (active)	–	–	–
Oc1ccc(C(=C(Cl)Cl)c2ccc(O)cc2)cc1	–	39.8 µM (active)	–	12.6 µM (active)	5.63 µM (active)	inactive	–
CCOP(=S)(OCC)SCCS(=O)(=O)CC	–	35.6 µM (active)	1.59 µM (active)	0.1 µM (active)	0.894 µM (active)	2.24 µM (active)	inactive
CC(=[OH+])/C=C(/C)[O-].CC(=[OH+])/C=C(\C)[O-].CC(=[OH+])/C=C(\C)[O-].[Al]	–	inactive	–	inactive	inactive	inactive	inactive
Oc1cccc(-c2ccccc2)c1	inactive	17.8 µM (active)	–	35.6 µM (active)	–	–	inactive
O=C(CBr)c1ccc(O)cc1	inactive	31.7 µM (active)	inactive	–	inactive	–	inactive
Oc1ccc(I)cc1	inactive	39.9 µM (active)	inactive	–	71 µM (active)	–	inactive
CN(C)c1ccc(N=Nc2ccccc2)cc1	–	3.56 µM (active)	inactive	20 µM (active)	15.9 µM (active)	40 µM (active)	inactive
CC[C@H](C)[C@H]1O[C@]2(C=C[C@@H]1C)C[C@@H]1C[C@@H](C/C=C(\C)[C@@H](O[C@H]3C[C@H](OC)[C@@H](O[C@H]4C[C@H](OC)[C@@H](O)[C@H](C)O4)[C@H](C)O3)[C@@H](C)/C=C/C=C3\CO[C@@H]4[C@H](O)C(C)=C[C@@H](C(=O)O1)[C@]34O)O2	–	33.3 µM (active)	9.39 µM (active)	21 µM (active)	10.5 µM (active)	33.3 µM (active)	inactive
Cn1[nH]nnc1=S	inactive	–	inactive	56.4 µM (active)	71 µM (active)	–	–
COP(N)(=S)OC	inactive	inactive	–	–	inactive	–	inactive
N#Cc1ccccc1N	–	inactive	inactive	inactive	inactive	25.2 µM (active)	inactive
BrCC(Br)c1ccccc1 (centres undefined)	inactive	–	inactive	–	–	–	inactive
